# What was measured:
# Assay in all cases: DAPPL (digital affinity profiling via proximity ligation, sequencing); 10 mM Tris-HCl pH 7.5, 50 mM NaCl, 1 mM DTT, 4% glycerol, room temperature, 30 min; GST-TFs on glutathione beads, 16-mer random dsDNA library, 0.1% formaldehyde crosslink after washing; high values mean tight binding
# FLI1 = molecular target: T1, FLI1 (Homo sapiens, UniProt Q01543 1-452); details: protein: recombinant; tags: N-terminal GST; dsDNA, one strand shown
# T1 sequence: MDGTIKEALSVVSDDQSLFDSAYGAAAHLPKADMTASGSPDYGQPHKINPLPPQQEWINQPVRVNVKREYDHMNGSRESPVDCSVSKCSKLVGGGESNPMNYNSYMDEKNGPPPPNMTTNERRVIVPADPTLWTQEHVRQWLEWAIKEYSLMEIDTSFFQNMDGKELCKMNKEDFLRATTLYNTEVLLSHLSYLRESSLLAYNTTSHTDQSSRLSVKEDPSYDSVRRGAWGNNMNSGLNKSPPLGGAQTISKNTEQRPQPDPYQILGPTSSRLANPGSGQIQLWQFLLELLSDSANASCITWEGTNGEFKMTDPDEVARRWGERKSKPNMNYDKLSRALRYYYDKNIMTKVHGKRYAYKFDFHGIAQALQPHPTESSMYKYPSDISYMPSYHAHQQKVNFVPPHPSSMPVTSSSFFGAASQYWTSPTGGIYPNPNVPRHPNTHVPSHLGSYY
# Summary of the method: (§1)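 A tag-only sample was pooled with DNA-barcoded human transcription factors that had been expressed in yeast as GST fusions and captured on glutathione beads. The pools were incubated for 30 min at room temperature with 200 nmole of a random double-stranded 16-mer DNA library in Tris/NaCl/DTT/glycerol buffer, then washed, crosslinked with 0.1% formaldehyde, proximity-ligated (BsaI/T4 ligase, 1 h, 37 °C), PCR-amplified and sequenced on an Illumina NextSeq500. Binding signal is each hexamer's read frequency for a factor divided by its frequency for the tag-only sample.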
# ELK1 = molecular target: T2, ELK1 (Homo sapiens, UniProt P19419 1-428); details: protein: recombinant; tags: N-terminal GST; dsDNA, one strand shown
# T2 sequence: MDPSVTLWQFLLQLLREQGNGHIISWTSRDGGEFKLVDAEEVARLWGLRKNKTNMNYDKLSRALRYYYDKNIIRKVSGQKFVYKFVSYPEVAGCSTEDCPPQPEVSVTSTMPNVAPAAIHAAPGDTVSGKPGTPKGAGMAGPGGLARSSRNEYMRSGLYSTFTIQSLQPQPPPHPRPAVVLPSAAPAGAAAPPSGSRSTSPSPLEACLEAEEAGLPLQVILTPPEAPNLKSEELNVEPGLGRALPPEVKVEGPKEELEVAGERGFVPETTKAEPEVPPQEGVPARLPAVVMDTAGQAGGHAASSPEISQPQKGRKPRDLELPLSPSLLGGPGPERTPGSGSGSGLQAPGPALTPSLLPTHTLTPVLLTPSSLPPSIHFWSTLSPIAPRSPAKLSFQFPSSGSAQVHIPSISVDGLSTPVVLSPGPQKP
# Summary of the method: as §1
# GABPA = molecular target: T3, GABPA (Homo sapiens, UniProt Q06546 1-454); details: protein: recombinant; tags: N-terminal GST; dsDNA, one strand shown
# T3 sequence: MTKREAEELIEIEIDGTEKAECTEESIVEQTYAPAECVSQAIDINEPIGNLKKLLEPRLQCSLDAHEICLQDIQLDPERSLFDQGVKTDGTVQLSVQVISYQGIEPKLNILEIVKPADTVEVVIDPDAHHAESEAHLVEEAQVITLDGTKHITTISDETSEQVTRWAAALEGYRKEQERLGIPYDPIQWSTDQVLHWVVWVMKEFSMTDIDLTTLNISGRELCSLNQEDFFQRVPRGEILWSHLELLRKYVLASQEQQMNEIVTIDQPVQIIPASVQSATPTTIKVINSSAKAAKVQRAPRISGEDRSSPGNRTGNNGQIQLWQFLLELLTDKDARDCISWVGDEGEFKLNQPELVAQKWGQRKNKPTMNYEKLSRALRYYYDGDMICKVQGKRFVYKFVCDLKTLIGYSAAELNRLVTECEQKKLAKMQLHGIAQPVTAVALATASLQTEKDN
# Summary of the method: as §1
# ERG = molecular target: T4, ERG (Homo sapiens, UniProt P11308 1-479); details: protein: recombinant; tags: N-terminal GST; dsDNA, one strand shown
# T4 sequence: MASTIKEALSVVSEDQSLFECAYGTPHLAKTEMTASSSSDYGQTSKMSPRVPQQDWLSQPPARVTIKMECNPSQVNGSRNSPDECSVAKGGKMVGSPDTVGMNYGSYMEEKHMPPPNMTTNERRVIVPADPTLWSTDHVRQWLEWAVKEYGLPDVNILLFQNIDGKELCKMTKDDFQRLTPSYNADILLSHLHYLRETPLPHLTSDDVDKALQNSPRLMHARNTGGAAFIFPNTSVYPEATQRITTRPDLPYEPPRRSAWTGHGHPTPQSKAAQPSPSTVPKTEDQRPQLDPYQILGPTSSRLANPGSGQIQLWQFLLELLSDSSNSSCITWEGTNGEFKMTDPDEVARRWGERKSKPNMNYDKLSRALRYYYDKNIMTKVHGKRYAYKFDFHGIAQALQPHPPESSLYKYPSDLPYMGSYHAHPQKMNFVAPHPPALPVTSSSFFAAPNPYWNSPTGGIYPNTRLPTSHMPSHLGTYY
# Summary of the method: as §1
# ELF1 = ELF1 (Homo sapiens, UniProt P32519 1-619); details: protein: recombinant; tags: N-terminal GST; dsDNA, one strand shown
# ELF1, sequence (P32519 whole entry): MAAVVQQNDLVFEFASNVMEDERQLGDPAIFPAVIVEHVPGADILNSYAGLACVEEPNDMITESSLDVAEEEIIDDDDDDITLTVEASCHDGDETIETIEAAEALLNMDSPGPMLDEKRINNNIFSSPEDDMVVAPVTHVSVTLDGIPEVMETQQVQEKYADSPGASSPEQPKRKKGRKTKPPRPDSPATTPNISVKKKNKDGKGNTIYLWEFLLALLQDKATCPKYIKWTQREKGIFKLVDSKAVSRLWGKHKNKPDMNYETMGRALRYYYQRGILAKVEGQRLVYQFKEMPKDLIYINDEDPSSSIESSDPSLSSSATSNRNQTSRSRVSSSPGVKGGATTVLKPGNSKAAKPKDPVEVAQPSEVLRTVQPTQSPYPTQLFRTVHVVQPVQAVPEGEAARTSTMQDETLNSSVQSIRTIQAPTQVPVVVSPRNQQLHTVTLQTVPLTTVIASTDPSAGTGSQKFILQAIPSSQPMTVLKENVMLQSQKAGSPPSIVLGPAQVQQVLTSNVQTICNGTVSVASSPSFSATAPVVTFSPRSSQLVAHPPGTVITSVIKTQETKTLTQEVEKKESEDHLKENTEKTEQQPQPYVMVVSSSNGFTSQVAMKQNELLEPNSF
# Summary of the method: as §1
# EHF = molecular target: T5, EHF (Homo sapiens, UniProt Q9NZC4 1-300); details: protein: recombinant; tags: N-terminal GST; dsDNA, one strand shown
# T5 sequence: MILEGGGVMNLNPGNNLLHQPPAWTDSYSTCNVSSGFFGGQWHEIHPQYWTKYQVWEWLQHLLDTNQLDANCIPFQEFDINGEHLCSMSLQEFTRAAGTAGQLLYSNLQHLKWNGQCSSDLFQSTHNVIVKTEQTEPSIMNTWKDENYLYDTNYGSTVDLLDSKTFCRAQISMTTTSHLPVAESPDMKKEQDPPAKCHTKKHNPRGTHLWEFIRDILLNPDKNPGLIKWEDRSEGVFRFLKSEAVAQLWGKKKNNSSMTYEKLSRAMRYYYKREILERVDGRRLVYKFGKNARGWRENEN
# Summary of the method: as §1
# SPI1 = SPI1 (Homo sapiens, UniProt P17947 1-270); details: protein: recombinant; tags: N-terminal GST; dsDNA, one strand shown
# Summary of the method: as §1
# SPIB = SPIB (Homo sapiens, UniProt Q01892 1-262); details: protein: recombinant; tags: N-terminal GST; dsDNA, one strand shown
# SPIB, sequence (Q01892 whole entry): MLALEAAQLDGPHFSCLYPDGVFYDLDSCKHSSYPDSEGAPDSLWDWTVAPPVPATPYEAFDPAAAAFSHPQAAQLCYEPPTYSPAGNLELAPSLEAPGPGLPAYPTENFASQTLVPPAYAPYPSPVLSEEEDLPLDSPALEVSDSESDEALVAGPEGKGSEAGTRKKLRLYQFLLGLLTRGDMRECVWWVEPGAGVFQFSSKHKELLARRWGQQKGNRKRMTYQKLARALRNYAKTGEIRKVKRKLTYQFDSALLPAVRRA
# Summary of the method: as §1
# ELK3 = molecular target: T6, ELK3 (Homo sapiens, UniProt P41970 1-407); details: protein: recombinant; tags: N-terminal GST; dsDNA, one strand shown
# T6 sequence: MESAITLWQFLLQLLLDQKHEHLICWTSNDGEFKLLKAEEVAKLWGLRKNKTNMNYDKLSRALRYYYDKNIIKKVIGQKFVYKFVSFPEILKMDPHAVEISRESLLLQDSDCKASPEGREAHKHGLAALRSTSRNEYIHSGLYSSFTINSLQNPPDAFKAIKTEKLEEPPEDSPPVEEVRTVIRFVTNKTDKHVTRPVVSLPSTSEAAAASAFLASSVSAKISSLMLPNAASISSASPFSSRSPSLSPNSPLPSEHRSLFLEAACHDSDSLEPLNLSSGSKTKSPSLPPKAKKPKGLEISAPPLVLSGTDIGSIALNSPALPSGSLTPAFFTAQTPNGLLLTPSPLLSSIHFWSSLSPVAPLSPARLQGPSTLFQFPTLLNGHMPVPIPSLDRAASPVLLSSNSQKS
# Summary of the method: as §1
# FEV = molecular target: T7, FEV (Homo sapiens, UniProt Q99581 1-238); details: protein: recombinant; tags: N-terminal GST; dsDNA, one strand shown
# T7 sequence: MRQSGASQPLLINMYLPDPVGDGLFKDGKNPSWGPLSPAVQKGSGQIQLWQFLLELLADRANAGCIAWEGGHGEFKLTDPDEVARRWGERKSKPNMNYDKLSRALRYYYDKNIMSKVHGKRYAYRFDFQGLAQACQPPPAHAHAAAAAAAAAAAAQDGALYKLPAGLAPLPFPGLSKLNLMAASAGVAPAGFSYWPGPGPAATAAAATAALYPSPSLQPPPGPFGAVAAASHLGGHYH
# Summary of the method: as §1
# ETV5 = ETV5 (Homo sapiens, UniProt P41161 1-510); details: protein: recombinant; tags: N-terminal GST; dsDNA, one strand shown
# ETV5, sequence (P41161 whole entry): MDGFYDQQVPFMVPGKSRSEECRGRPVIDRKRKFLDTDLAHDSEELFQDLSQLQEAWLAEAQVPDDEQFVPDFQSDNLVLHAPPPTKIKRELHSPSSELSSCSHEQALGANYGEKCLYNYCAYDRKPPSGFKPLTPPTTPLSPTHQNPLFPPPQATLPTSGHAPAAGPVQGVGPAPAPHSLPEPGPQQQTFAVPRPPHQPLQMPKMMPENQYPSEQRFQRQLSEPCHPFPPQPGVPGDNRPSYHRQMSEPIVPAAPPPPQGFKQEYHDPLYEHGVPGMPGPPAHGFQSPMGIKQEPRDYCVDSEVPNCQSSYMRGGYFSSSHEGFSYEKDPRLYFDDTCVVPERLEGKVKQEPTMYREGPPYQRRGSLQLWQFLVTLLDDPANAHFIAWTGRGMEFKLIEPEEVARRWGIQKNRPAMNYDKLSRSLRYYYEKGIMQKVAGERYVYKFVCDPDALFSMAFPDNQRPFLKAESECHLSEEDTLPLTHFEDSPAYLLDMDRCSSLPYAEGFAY
# Summary of the method: as §1
# HSF1 = HSF1 (Homo sapiens, UniProt Q00613 1-529); details: protein: recombinant; tags: N-terminal GST; chain copies: 3; dsDNA, one strand shown
# HSF1, sequence (Q00613 whole entry): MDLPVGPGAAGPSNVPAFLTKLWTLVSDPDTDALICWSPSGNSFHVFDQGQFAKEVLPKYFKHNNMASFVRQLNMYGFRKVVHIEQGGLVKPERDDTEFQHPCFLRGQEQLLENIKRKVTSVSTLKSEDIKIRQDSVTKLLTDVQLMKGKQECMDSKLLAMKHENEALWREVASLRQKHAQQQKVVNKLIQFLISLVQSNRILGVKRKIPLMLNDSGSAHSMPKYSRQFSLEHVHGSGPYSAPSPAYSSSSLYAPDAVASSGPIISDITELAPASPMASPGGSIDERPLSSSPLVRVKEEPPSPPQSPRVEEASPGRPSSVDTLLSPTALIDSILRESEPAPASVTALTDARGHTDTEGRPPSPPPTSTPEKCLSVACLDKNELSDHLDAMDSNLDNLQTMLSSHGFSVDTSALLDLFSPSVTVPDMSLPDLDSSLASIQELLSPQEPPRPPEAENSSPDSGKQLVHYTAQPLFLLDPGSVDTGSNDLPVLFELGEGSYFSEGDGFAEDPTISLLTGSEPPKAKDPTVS
# Summary of the method: as §1
# SPIC = molecular target: T8, SPIC (Homo sapiens, UniProt Q8N5J4 1-248); details: protein: recombinant; tags: N-terminal GST; dsDNA, one strand shown
# T8 sequence: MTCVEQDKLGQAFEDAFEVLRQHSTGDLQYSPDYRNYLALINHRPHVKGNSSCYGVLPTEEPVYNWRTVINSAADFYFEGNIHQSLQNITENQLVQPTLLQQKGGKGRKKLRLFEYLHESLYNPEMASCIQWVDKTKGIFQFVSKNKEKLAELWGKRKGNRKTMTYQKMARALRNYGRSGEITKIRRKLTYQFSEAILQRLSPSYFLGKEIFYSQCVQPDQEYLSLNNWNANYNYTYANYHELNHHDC
# Summary of the method: as §1
# ELF4 = ELF4 (Homo sapiens, UniProt Q99607 1-663); details: protein: recombinant; tags: N-terminal GST; dsDNA, one strand shown
# ELF4, sequence (Q99607 whole entry): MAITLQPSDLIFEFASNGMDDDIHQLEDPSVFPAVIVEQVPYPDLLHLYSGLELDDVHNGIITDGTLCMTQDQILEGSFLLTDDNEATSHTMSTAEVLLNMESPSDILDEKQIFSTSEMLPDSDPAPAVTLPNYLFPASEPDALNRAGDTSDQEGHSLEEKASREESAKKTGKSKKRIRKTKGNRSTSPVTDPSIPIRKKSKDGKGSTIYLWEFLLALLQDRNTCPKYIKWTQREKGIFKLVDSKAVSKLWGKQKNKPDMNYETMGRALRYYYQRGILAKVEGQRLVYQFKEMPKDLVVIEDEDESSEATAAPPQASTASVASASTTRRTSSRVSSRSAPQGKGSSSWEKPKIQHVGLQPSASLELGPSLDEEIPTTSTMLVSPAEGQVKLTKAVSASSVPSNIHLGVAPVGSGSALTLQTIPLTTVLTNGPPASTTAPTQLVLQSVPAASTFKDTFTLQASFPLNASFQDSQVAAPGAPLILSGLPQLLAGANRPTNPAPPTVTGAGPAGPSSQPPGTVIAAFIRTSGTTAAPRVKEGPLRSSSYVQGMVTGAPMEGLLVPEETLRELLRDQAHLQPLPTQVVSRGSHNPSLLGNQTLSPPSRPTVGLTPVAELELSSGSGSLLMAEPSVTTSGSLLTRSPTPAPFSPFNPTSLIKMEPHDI
# Summary of the method: as §1
# ELK4 = molecular target: T9, ELK4 (Homo sapiens, UniProt P28324-2 1-405); details: protein: recombinant; tags: N-terminal GST; dsDNA, one strand shown
# T9 sequence: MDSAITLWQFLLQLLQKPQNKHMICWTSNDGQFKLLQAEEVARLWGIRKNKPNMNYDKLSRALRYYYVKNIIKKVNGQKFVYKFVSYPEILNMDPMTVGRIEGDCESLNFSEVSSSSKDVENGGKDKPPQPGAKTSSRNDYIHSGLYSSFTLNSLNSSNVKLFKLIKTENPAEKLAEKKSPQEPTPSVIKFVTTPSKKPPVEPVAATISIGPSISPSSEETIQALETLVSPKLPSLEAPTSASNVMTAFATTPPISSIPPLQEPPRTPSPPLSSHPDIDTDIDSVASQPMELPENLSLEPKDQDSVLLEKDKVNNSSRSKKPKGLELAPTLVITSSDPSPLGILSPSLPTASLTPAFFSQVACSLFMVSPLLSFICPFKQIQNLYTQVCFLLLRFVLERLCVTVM
# Summary of the method: as §1
# ETV2 = molecular target: T10, ETV2 (Homo sapiens, UniProt O00321 1-342); details: protein: recombinant; tags: N-terminal GST; dsDNA, one strand shown
# T10 sequence: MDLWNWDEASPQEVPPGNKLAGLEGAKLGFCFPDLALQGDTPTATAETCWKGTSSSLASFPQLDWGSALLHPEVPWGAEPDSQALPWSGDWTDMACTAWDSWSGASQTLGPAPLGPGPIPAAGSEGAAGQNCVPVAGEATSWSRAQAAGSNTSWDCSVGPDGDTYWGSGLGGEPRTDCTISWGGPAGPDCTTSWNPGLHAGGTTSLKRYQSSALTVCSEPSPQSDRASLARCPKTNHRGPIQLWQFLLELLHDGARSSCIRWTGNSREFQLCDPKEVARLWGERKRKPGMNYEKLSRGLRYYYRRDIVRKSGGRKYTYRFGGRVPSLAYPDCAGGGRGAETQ
# Summary of the method: as §1
# ELF3 = molecular target: T11, ELF3 (Homo sapiens, UniProt P78545 1-371); details: protein: recombinant; tags: N-terminal GST; dsDNA, one strand shown
# T11 sequence: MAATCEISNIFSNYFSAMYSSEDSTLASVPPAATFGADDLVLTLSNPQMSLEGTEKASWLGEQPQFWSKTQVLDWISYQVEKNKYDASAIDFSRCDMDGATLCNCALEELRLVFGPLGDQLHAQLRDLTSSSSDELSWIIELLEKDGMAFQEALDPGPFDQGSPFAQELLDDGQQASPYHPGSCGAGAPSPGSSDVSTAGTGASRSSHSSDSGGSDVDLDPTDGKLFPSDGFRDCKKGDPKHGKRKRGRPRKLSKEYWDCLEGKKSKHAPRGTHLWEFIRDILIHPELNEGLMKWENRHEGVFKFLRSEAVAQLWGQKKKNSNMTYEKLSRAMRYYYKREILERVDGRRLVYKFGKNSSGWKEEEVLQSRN
# Summary of the method: as §1
# CRX = CRX (Homo sapiens, UniProt O43186 1-299); details: protein: recombinant; tags: N-terminal GST; dsDNA, one strand shown
# CRX, sequence (O43186 whole entry): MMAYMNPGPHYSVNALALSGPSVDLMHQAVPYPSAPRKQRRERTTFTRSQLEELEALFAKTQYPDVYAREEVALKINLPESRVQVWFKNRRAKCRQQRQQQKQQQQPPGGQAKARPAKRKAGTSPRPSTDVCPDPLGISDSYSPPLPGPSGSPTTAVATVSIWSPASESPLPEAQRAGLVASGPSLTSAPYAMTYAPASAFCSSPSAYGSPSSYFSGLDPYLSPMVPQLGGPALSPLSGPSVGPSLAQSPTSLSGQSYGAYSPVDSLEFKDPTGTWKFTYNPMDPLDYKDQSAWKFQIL
# Summary of the method: as §1
# ETV1 = ETV1 (Homo sapiens, UniProt P50549 1-477); details: protein: recombinant; tags: N-terminal GST; dsDNA, one strand shown
# ETV1, sequence (P50549 whole entry): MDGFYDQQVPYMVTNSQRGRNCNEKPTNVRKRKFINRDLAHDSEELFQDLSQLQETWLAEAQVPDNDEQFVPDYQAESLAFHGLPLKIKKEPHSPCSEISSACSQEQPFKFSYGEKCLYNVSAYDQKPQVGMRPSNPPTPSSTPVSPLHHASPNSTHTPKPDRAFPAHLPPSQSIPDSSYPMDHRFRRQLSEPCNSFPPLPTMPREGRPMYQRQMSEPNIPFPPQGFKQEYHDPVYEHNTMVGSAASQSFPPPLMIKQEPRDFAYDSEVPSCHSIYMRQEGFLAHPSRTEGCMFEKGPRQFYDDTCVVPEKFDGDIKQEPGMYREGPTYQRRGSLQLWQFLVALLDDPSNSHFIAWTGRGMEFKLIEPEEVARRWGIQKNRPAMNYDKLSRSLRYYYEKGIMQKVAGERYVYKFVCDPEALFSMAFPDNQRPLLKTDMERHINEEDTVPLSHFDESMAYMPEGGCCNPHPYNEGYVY
# Summary of the method: as §1
sequence,measurement,setting,value
TTCTGA,binding signal,FLI1,"1.37 fold enrichment (6-mer frequency, TF over GST control)"
same,binding signal,ELK1,"1.39 fold enrichment (6-mer frequency, TF over GST control)"
same,binding signal,GABPA,"1.27 fold enrichment (6-mer frequency, TF over GST control)"
same,binding signal,ERG,"1.31 fold enrichment (6-mer frequency, TF over GST control)"
same,binding signal,ELF1,"1.27 fold enrichment (6-mer frequency, TF over GST control)"
same,binding signal,EHF,"1.32 fold enrichment (6-mer frequency, TF over GST control)"
same,binding signal,SPI1,"1.21 fold enrichment (6-mer frequency, TF over GST control)"
same,binding signal,SPIB,"1.32 fold enrichment (6-mer frequency, TF over GST control)"
same,binding signal,ELK3,"1.38 fold enrichment (6-mer frequency, TF over GST control)"
same,binding signal,FEV,"1.22 fold enrichment (6-mer frequency, TF over GST control)"
same,binding signal,ETV5,"1.23 fold enrichment (6-mer frequency, TF over GST control)"
same,binding signal,HSF1,"1.48 fold enrichment (6-mer frequency, TF over GST control)"
same,binding signal,SPIC,"1.03 fold enrichment (6-mer frequency, TF over GST control)"
same,binding signal,ELF4,"1.45 fold enrichment (6-mer frequency, TF over GST control)"
same,binding signal,ELK4,"1.4 fold enrichment (6-mer frequency, TF over GST control)"
same,binding signal,ETV2,"1.23 fold enrichment (6-mer frequency, TF over GST control)"
same,binding signal,ELF3,"1.13 fold enrichment (6-mer frequency, TF over GST control)"
same,binding signal,CRX,"1.41 fold enrichment (6-mer frequency, TF over GST control)"
same,binding signal,ETV1,"1.27 fold enrichment (6-mer frequency, TF over GST control)"

# — article PMC7862700, “An all-to-all approach to the identification of sequence-specific readers for epigenetic DNA modifications on cytosine”
